The values below come from PubChem BioAssay (NCATS).

Results filed as inconclusive are left out. Active and inactive are the calls of the source. Unless noted, calls follow the shape of the dose curve; as a rule, active = well fitted curve in the direction sought with a large enough effect; inconclusive = small, poorly fitted or top-dose-only effect, or another doubt; inactive = no such curve, though single readings can be large; an effect the other way counts as inactive or inconclusive.

For assay [1], the target named is Cytochrome P450 3A4 (Homo sapiens) (UniProt P08684). The assay can be described thus: qHTS Assay for Inhibitors and Substrates of Cytochrome P450 3A4 (AID 884). Also: % is scaled to controls: 0 for no effect and ±100 for the full control effect; nearly all actives have a fitted effect of over 50% in size. The method in brief: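 Luminescent readout of luciferin produced by CYP3A4 (20 nM) dealkylation of Luciferin-PPXE, 25 uM (its KM). NADPH-driven reaction ran 60 min at RT after 10 min compound preincubation; data scaled to 57 uM ketoconazole as 100% inhibition.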

Assay [2] can be described thus: Confirmation and Secondary Assay for Modulators of Hemoglobin Beta Chain Splicing at IVS2 654 locus (AID 910).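 Also: HeLa cells stably carrying EGFP split by mutant beta-globin IVS2-654 intron; % of control where 0% means no effect.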 In short, it runs like this: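 HeLa cells stably expressing EGFP interrupted by β-globin IVS2-654 intron, seeded overnight in Opti-MEM/2% FCS, then treated 2 days at 37 °C. Restored splicing read as total peak GFP intensity per well by laser scanning cytometry (488 nm excitation, 500–520 nm emission); 500 nM antisense PNA as control.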

Assay [3] is described as follows: Confirmation and Secondary Assay for Modulators of Hemoglobin Beta Chain Splicing at IVS2 705 locus (AID 930).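 Also: HeLa cells stably expressing the EGFP-705 splicing reporter; GFP fluorescence per well restored by corrected splicing of the IVS2-705 intron in EGFP; % of control where 0% means no effect.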 The method in brief: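 Read-out: total peak GFP fluorescence per well (488 nm excitation, 500-520 nm emission) by laser-scanning cytometry. Cells: HeLa EGFP-705 splicing reporter, 2 days compound exposure in Optimem/2% FCS.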
Assay [4] is described as follows: qHTS Assay for Lipid Storage Modulators (AID 1519; calls by dose curve; as to activity change, negative = inhibition: % is scaled to controls: 0 for no effect and ±100 for the full control effect). The following applies: Drosophila S3 cells, BODIPY lipid droplet/cell ratio, laser cytometry, cells loaded with oleic acid; for activity change, negative = inhibition: at 57.5 µM (top of the series). In short, it runs like this: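 Cells seeded at 5,000 per well were treated with compounds over a concentration series and loaded with oleic acid (400 uM, as added). Lipid droplet fluorescence (488 nm excitation, 500-530 nm channel) was read by laser-scanning cytometry and normalized to 20 uM Triacsin C.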
In general terms: In qHTS, concentration-response curves come from the screen itself.

In assay [5] the target is Ubiquitin carboxyl-terminal hydrolase 1 (Homo sapiens) (UniProt O94782). Nature of the assay: Inhibitors of USP1/UAF1: Pilot qHTS (AID 504865).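 Also: rhodamine fluorescence freed from ubiquitin-rhodamine substrate followed over time; top concentration of the series differs between compounds; % is scaled to controls: 0 for no effect and ±100 for the full control effect; nearly all actives have a fitted effect of over 35% in size.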 The method in brief:
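Kinetic fluorescence assay: 1nM USP1/UAF1, 15 min compound preincubation, then 150nM Ub-Rho; 480/540 nm.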

The mark [6] stands for this setting: measured here: cell count channel max response.
Setting [7] is: measured here: lipid channel max response.

Cytochrome P450 3A4 (Homo sapiens), sequence (P08684 whole entry, looked up): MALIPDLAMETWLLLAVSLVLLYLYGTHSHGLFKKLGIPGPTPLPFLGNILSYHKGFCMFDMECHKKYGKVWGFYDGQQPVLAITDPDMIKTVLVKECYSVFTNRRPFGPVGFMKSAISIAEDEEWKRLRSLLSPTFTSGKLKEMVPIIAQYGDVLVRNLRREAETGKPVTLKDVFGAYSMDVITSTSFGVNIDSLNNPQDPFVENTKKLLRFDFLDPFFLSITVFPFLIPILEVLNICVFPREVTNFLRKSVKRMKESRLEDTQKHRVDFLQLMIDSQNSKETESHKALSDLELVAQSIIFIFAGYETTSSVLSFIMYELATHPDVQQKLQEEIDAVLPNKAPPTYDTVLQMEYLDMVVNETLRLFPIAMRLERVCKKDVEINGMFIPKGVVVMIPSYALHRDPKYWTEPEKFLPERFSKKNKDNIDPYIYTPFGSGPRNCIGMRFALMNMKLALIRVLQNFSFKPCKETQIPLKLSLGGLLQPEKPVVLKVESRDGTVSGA
Ubiquitin carboxyl-terminal hydrolase 1 (Homo sapiens), sequence (O94782 whole entry, looked up): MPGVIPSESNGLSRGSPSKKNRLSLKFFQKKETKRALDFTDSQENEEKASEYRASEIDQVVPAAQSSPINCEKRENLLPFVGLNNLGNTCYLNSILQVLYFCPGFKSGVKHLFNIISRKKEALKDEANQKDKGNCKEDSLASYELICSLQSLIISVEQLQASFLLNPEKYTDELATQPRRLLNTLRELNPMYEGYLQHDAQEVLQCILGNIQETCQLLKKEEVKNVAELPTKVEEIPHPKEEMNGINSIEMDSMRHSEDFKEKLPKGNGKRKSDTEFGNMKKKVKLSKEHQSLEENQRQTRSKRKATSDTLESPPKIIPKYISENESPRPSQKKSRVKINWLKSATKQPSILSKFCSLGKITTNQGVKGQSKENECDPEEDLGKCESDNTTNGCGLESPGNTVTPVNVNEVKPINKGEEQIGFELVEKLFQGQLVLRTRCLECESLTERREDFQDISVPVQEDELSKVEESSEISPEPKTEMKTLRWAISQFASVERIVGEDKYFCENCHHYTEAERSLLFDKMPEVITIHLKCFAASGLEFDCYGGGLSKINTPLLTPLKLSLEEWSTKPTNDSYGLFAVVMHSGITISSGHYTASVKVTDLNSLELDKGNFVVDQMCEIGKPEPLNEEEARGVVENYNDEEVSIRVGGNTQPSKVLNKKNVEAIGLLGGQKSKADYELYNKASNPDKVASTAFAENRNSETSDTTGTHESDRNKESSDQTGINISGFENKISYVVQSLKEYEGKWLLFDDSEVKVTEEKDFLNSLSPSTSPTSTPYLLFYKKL

Consider `C=C1CCC(O)C/C1=C/C=C1\CCC[C@@]2(C)C(C(C)/C=C/C(C)C(C)C)CC[C@@H]12` (some centres undefined), for which the Potency result in assay [1], in assay [2], in assay [3] and in assay [5] was “inactive” each time. In addition, the activity change, negative = inhibition in assay [4] is 14.3% (inactive). For the same compound, the max response in assay [4] (setting [6]) was determined as 33.4%; in assay [4] (setting [7]), 55.4%.

Turning to `CC1CCC2(C(=O)O)CCC3(C)C(=CCC4C3(C)CCC3[C@@]4(C)CC(O)C(O)[C@@]3(C)CO)C2C1C` (some centres undefined), the Potency entry in assay [1], in assay [2], in assay [3] and in assay [5] was “inactive” each time. Moreover, in assay [4], the activity change, negative = inhibition is 3.5% (inactive). The max response in assay [4] (setting [6]) came to 22.9%; in assay [4] (setting [7]), 33.5%.

With `CCC(CCC(C)C1CCC2C3CC=C4CC(OC(C)=O)CC[C@@]4(C)C3CC[C@@]12C)C(C)C` (some centres undefined), the Potency entry in assay [1], in assay [2], in assay [3] and in assay [5] was “inactive” throughout. Moreover, the activity change, negative = inhibition in assay [4] was 5.75% (inactive). Further, the max response in assay [4] (setting [6]) came to 28.8%; in assay [4] (setting [7]), 28.4%.

Turning to `Nc1nc2nc(Cl)[nH]c2c(=O)[nH]1`, the Potency result in assay [1], in assay [2], in assay [3] and in assay [5] was “inactive” each time. Moreover, in assay [4], the activity change, negative = inhibition is 6.34% (inactive). For the same compound, the max response in assay [4] (setting [6]) was 6.47%; in assay [4] (setting [7]) it was 14.5%.

As for `COc1ccc2c(C)cc(=O)oc2c1`, the Potency result in assay [1], in assay [2], in assay [3] and in assay [5] was “inactive” each time. Further, the activity change, negative = inhibition in assay [4] was 8.28% (inactive). Further, the max response in assay [4] (setting [6]) was 31.7%; in assay [4] (setting [7]), 42.1%.

As for `COC1C(O)C(CO)OC1n1cnc2c(=O)[nH]c(N)nc21` (centres undefined), the Potency entry in assay [1], in assay [2], in assay [3] and in assay [5] was “inactive” throughout. In addition, in assay [4], the activity change, negative = inhibition is 5.46% (inactive). Further, the max response was determined as 13.5% in assay [4] (setting [6]) and 20.7% in assay [4] (setting [7]).

With `CSc1ncnc2c1ncn2C1OC(CO)C(O)C1O` (centres undefined), the Potency entry in assay [1], in assay [2], in assay [3] and in assay [5] was “inactive” in each case. In assay [4], the activity change, negative = inhibition was -6.93% (inactive). Besides, the results for the max response in assay [4] (setting [6]) and in assay [4] (setting [7]) were -18.3% and -24.7%, respectively.

For the compound `CN(C)C1C(=O)C(C(N)=O)=C(O)[C@@]2(O)C(=O)C3=C(O)c4c(O)ccc(Cl)c4C(O)[C@H]3C[C@@H]12` (some centres undefined), the Potency result in assay [1], in assay [3] and in assay [5] was “inactive” in each case. Also, the activity change, negative = inhibition in assay [4] is 5.54% (inactive). Also, the max response in assay [4] (setting [6]) is 25.6%; in assay [4] (setting [7]), 35.5%.

On to `O=C(/C=C/c1ccc(O)c(O)c1)O[C@H]1C[C@@](O)(C(=O)O)CC(O)C1O` (some centres undefined), for which the Potency result in assay [1], in assay [2], in assay [3] and in assay [5] was “inactive” in each case. The activity change, negative = inhibition in assay [4] was 12.5% (inactive). The max response in assay [4] (setting [6]) came out at 13.7%; in assay [4] (setting [7]) it was 29.5%.

Consider `COc1cc2c(cc1O)C(Cc1ccc(O)cc1)[N+](C)(C)CC2` (centres undefined), for which the Potency entry in assay [1], in assay [2], in assay [3] and in assay [5] was “inactive” in each case. Besides, the activity change, negative = inhibition in assay [4] was 12.6% (inactive). The max response in assay [4] (setting [6]) came out at 6.75%; in assay [4] (setting [7]) it was 22.8%.

For `NC(N)=NCCCC(NC(=O)C(N)Cc1ccc(O)cc1)C(=O)O` (centres undefined), the Potency entry in assay [1], in assay [2], in assay [3] and in assay [5] was “inactive” each time. For the same compound, in assay [4], the activity change, negative = inhibition was 5.19% (inactive). For the same compound, the figures for the max response in assay [4] (setting [6]) and in assay [4] (setting [7]) were 20.9% and 29%, respectively.

On to `O=C(O)C1CC(C2CCCCN2)CN2CCCCC12` (centres undefined), for which the Potency entry in assay [1], in assay [2], in assay [3] and in assay [5] was “inactive” in each case. Further, in assay [4], the activity change, negative = inhibition was 2.57% (inactive). The values for the max response in assay [4] (setting [6]) and in assay [4] (setting [7]) were -1.28% and 1.78%, respectively.

Consider `C[C@@H]1/C(=N/O)CC2C[C@@H]1C2(C)C`, for which the Potency result in assay [1], in assay [2], in assay [3] and in assay [5] was “inactive” throughout. Further, the activity change, negative = inhibition in assay [4] is 2.67% (inactive). Besides, the max response in assay [4] (setting [6]) was determined as 9.02%; in assay [4] (setting [7]), 13.7%.

For `Nc1nc2c([nH]c(=S)n2C2OC(CO)C(O)C2O)c(=O)[nH]1` (centres undefined), the Potency result in assay [1], in assay [3] and in assay [5] was “inactive” throughout. Also, the activity change, negative = inhibition in assay [4] is 2.15% (inactive). In addition, the max response in assay [4] (setting [6]) turned out to be 0.955%; in assay [4] (setting [7]), 15.7%.

Consider `O=C(Cc1ccccc1)NO`, for which the Potency result in assay [1], in assay [3] and in assay [5] was “inactive” in each case. In assay [4], the activity change, negative = inhibition is 4.41% (inactive). Moreover, the max response was 2.32% in assay [4] (setting [6]) and 5.58% in assay [4] (setting [7]).

As for `COC1=CC(C)C2CC3OC(=O)CC4C(C)=C(OC)C(=O)C([C@]2(C)C1=O)[C@]34C` (some centres undefined), the Potency entry in assay [1], in assay [2], in assay [3] and in assay [5] was “inactive” throughout. Further, in assay [4], the activity change, negative = inhibition was 1.13% (inactive). The max response came to 5.55% in assay [4] (setting [6]) and 6.48% in assay [4] (setting [7]).

As for `COc1ccc(-c2oc3c(CC=C(C)C)c(O[C@H]4OC(CO)C(O)C(O)C4O)cc(O)c3c(=O)c2O[C@@H]2OC(C)C(O)C(O)C2O)cc1` (some centres undefined), the Potency result in assay [1], in assay [3] and in assay [5] was “inactive” each time. Also, in assay [4], the activity change, negative = inhibition was 3.91% (inactive). Moreover, the max response came to 22% in assay [4] (setting [6]) and 29.5% in assay [4] (setting [7]).

For the compound `O=C(O)C1(O)CC(O)C(O)C(O)C1` (centres undefined), the Potency entry in assay [1], in assay [2], in assay [3] and in assay [5] was “inactive” each time. Moreover, the activity change, negative = inhibition in assay [4] is 2.66% (inactive). Further, the max response in assay [4] (setting [6]) stood at 9.62%; in assay [4] (setting [7]) it was 14.4%.

`COc1cc(/C=C/C(=O)O)cc(OC)c1OC`: the Potency result in assay [1], in assay [2], in assay [3] and in assay [5] was “inactive” each time. In assay [4], the activity change, negative = inhibition is 3.87% (inactive). Moreover, the max response in assay [4] (setting [6]) is 9.64%; in assay [4] (setting [7]), 14.9%.

Take `C=C(C)C1(O)OC(=O)C=C1OC` (centres undefined): the Potency result in assay [1], in assay [2], in assay [3] and in assay [5] was “inactive” in each case. In addition, the activity change, negative = inhibition in assay [4] was -0.62% (inactive). Besides, the max response in assay [4] (setting [6]) is -1.24%; in assay [4] (setting [7]) it was -2.01%.

In the case of `C[N+]1(C)CC(O)[C@H](C(=O)[O-])C1` (some centres undefined), the Potency entry in assay [1], in assay [2], in assay [3] and in assay [5] was “inactive” each time. Besides, in assay [4], the activity change, negative = inhibition was 1.35% (inactive). Moreover, the max response in assay [4] (setting [6]) came out at 0.129%; in assay [4] (setting [7]) it was 0.467%.

On to `CC(=O)Oc1ccc2c(c1OC(C)=O)OCC1(O)Cc3c(cc(OC(C)=O)c(OC(C)=O)c3OC(C)=O)C21` (centres undefined), for which the Potency result in assay [1], in assay [2], in assay [3] and in assay [5] was “inactive” each time. Further, the activity change, negative = inhibition in assay [4] is 0.943% (inactive). The max response in assay [4] (setting [6]) worked out at 9.82%; in assay [4] (setting [7]) it was 11.3%.

Turning to `CC1(C)C2CC[C@@]1(C)C(=O)C2`, the Potency entry in assay [1], in assay [2], in assay [3] and in assay [5] was “inactive” throughout. Moreover, in assay [4], the activity change, negative = inhibition is 3.53% (inactive). For the same compound, the max response in assay [4] (setting [6]) came out at 13.5%; in assay [4] (setting [7]), 19.8%.

As for `NCC1OC(OC2C(N)CC(N)[C@@H](O)[C@@H]2OC2O[C@H](CO)[C@@H](O[C@@H]3OC(CN)C(O)C(O)C3N)C2O)C(N)C(O)C1O` (some centres undefined), the Potency entry in assay [1], in assay [3] and in assay [5] was “inactive” each time. The activity change, negative = inhibition in assay [4] is 9.63% (inactive). Moreover, the max response in assay [4] (setting [6]) came to 15.6%; in assay [4] (setting [7]), 30%.

For `CC(=O)OC1CC[C@@]2(C)C(CC[C@@]3(C)C2CC=C2C4CC(C)(C)CC[C@]4(C(=O)O)CC[C@@]23C)C1(C)C` (some centres undefined), the Potency entry in assay [1], in assay [3] and in assay [5] was “inactive” in each case. In assay [4], the activity change, negative = inhibition is 9.65% (inactive). The figures for the max response in assay [4] (setting [6]) and in assay [4] (setting [7]) were 12.5% and 29%, respectively.
